Consider 47 compounds from PubChem BioAssay (NCI).

About 79,000 compounds went through this panel and 15% of them were active in at least one assay; those are over-represented in the sample as a whole. Unmarked numbers belong to inactive results. Active and inactive are the calls of the source. Cut-off read from the data, not from the text of the source: active = growth inhibition above about 70%; inactive = the rest.

A short description of experiment [1]: NCI Yeast Anticancer Drug Screen. Data for the rad50 strain (AID 155).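 Note: 0% = growth of vehicle-only cultures of the same strain.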 To be noted: S. cerevisiae rad50 strain growth inhibition; at 50.0 µM; active compounds read high. Put shortly: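 Growth of the mutant yeast was measured after compound exposure and referenced to vehicle-treated cultures.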
The nature of experiment [2]: NCI Yeast Anticancer Drug Screen. Data for the mec2-1 strain (AID 157). To be noted: S. cerevisiae mec2-1 strain, at 50.0 µM, active compounds read high. Put shortly: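 Growth inhibition is read against vehicle-treated controls after compound exposure of the mec2-1 yeast strain, which is defective in DNA damage repair or cell cycle control.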
A short description of experiment [3]: NCI Yeast Anticancer Drug Screen. Data for the sgs1 mgt1 strain (AID 161).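 Note: 0% = growth of cultures given vehicle only.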 To be noted: S. cerevisiae sgs1 mgt1 strain, at 50.0 µM, active compounds read high. Put shortly:
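Percent growth inhibition was derived by comparing compound-exposed mutant yeast with vehicle-exposed cultures. The strain carries alterations in DNA damage repair.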

Experiment [4] can be described thus: NCI Yeast Anticancer Drug Screen. Data for the cln2 rad14 strain (AID 165).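 Note: 0% = growth equal to vehicle treated cultures.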 To be noted: S. cerevisiae cln2 rad14 strain, at 50.0 µM, active compounds read high. Put shortly:
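Growth inhibition, relative to vehicle-treated controls, is the read-out. The test organism is a yeast strain with defined genetic alterations, cln2 rad14.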

A short description of experiment [5]: NCI Yeast Anticancer Drug Screen. Data for the bub3 strain (AID 167). To be noted: S. cerevisiae bub3 mutant strain, at 50.0 µM, active compounds read high. Put shortly: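 Whole-cell yeast assay. The mutant strain was incubated with compounds, and growth inhibition was determined by comparison with vehicle-treated cells.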
The nature of experiment [6]: NCI Yeast Anticancer Drug Screen. Data for the mlh1 rad18 strain (AID 175). To be noted: S. cerevisiae mlh1 rad18 strain growth inhibition; at 50.0 µM; active compounds read high. Put shortly: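 Cells of a genetically altered yeast strain, deficient in DNA damage repair, were treated with compound. Their growth was then compared with that of vehicle-treated cultures to give inhibition.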

With `COc1cc(C(=O)N2C[C@H](O)C[C@H]2C(=O)O)cc(OC)c1OC`, the growth inhibition in experiment [1] was -18.4%; in experiment [2], -15.9%; in experiment [3] it was -32.8%; in experiment [4], -5.75%; in experiment [5] it was -16.4%.
With `Fc1c(F)c(F)c(SN=S=Nc2ccccc2)c(F)c1F`, the growth inhibition in experiment [1] was 13.4%; in experiment [2] it was 12.1%; in experiment [3], 13.3%; in experiment [4] it was -1.35%; in experiment [5], 15.1%.
Consider `C=CC(OC(=O)/C=C/C)OC(=O)/C=C/C`, for which the growth inhibition was 16.9% in experiment [1]; 0.85% in experiment [2]; 6.8% in experiment [3]; 12.6% in experiment [4]; 20.1% in experiment [5].
The matching figures for `Cc1ccc(S(=O)(=O)OCC2OCOC2C2OCOC2CI)cc1` (stereo not drawn): 12.2%, 3%, 2.6%, -9.9% and 10.1%.
For the compound `CC(C)COC1=CC(=O)c2ccccc2C1=O`, the growth inhibition in experiment [1] is 16.4%; in experiment [2], 17.4%; in experiment [3] it was 18.6%; in experiment [4], -1.05%; in experiment [5], 35%.
On the same counts, the results for `CCCCCC/C=C1\CCC(CN(C)C)C1=O` (stereo not drawn) are 79.4% (active), 93.2% (active), 91.1% (active), 89.8% (active) and 90.7% (active).
With `CC(C)CC1=C(C(=O)c2ccoc2)CC(C)C1` (stereo not drawn), the growth inhibition is 6.55% in experiment [1]; -7.6% in experiment [2]; -18.9% in experiment [3]; 12.1% in experiment [4]; 25.9% in experiment [5].
With `O=C(OCC1OC(OC(=O)N(c2ccccc2)c2ccccc2)C(OS(=O)(=O)c2ccc([N+](=O)[O-])cc2)C1OC(=O)c1ccccc1)c1ccccc1` (stereo not drawn), the growth inhibition was 34.1% in experiment [1]; -5.05% in experiment [2]; -5.05% in experiment [3]; -10% in experiment [4]; 0.1% in experiment [5].
In the case of `[O-]c1c(Cl)c(Cl)c(O[P+](c2ccccc2)(c2ccccc2)c2ccccc2)c(Cl)c1Cl`, the growth inhibition in experiment [1] is 99.2% (active); in experiment [2], 99.4% (active); in experiment [3], 99.5% (active); in experiment [4] it was 97.9% (active); in experiment [5], 99% (active).
On the same counts, the results for `O=C1CSC(=NCCN=C2NC(=O)CS2)N1` are 10.5%, 18.3%, 9.25%, 1.6% and 15.1%.
Regarding `C#Cc1c(C)c(/C=C/C(C)=C/C=C/C(C)=C/C(=O)OC)n(C)c1C`, the growth inhibition in experiment [1] was 12.2%; in experiment [2], 4.7%; in experiment [3] it was 20.3%; in experiment [4], 10.8%; in experiment [5] it was 23.6%.
The matching figures for `C=CCOc1cc2c(cc1Cc1cc(OC)c(OC)c(OC)c1)OCO2`: 22.9%, -20.8%, 49.6%, 9.85% and 37.6%.
The matching figures for `COC(=O)c1ccc(C(=O)OC)c2nc3ccccc3nc12`: 13.1%, 9.35%, 8.45%, 8.9% and 15.1%.
On the same counts, the results for `O=C1OC(c2cccc([N+](=O)[O-])c2)=N/C1=C\c1ccccc1` are 17.2%, 12.1%, 14.6%, 18.4% and 15.3%.
As to `O=C(N=Nc1c(O)[nH]c2ccc(Br)cc12)c1ccncc1`, the growth inhibition was -1.75% in experiment [1]; 2.8% in experiment [2]; 9.6% in experiment [3]; 3.2% in experiment [4]; 8.25% in experiment [5].
On to `CC(C)(/C=N\O)NO`, for which the growth inhibition is -14.8% in experiment [1]; -20.4% in experiment [2]; 0.4% in experiment [3]; 13.6% in experiment [4]; -9.05% in experiment [5].
For the compound `O=C(O)CCCCCN1C(=O)c2cccc([N+](=O)[O-])c2C1=O`, the growth inhibition is 17.6% in experiment [1]; 10% in experiment [2]; 22.5% in experiment [3]; 19.2% in experiment [4]; 12.3% in experiment [5].
Regarding `NNC(=O)C(=O)O`, the growth inhibition in experiment [1] was 14.4%; in experiment [2] it was -2.95%; in experiment [3], 20.2%; in experiment [4], -15%; in experiment [5] it was 15.3%.
In the case of `FC(F)(F)c1cc(Nc2nc(-c3ccccc3)nc3c2C(=NCc2ccco2)OC3=NCc2ccco2)ccc1Cl`, the growth inhibition in experiment [1] is 5%; in experiment [2], 14.6%; in experiment [3], 2.9%; in experiment [4], -6.35%; in experiment [5] it was -4.7%.
The matching figures for `CC(=O)OC12c3ccccc3C(c3ccccc31)C1C(=O)N(c3ccccn3)C(=O)C12` (stereo not drawn): -23.6%, -7.4%, 5.9%, 3.35% and 9.9%.
For the compound `Fc1ccc(C(Nc2nncs2)Nc2nncs2)c(F)c1`, the growth inhibition in experiment [1] was -0.8%; in experiment [2], -13.8%; in experiment [3], 12.6%; in experiment [4], -44.1%; in experiment [5], -35.8%.
As for `CC(=O)NC(Cc1c[nH]c2ccccc12)C(=O)Oc1ccc([N+](=O)[O-])cc1` (stereo not drawn), the growth inhibition is -9.2% in experiment [1]; 23.1% in experiment [2]; 24.6% in experiment [3]; 13.1% in experiment [4]; 9.3% in experiment [5].
On the same counts, the results for `N#Cc1ccc(Oc2ccc(C#N)cc2)cc1` are 12.2%, -19.6%, -8.45%, 18.4% and -0.4%.
The matching figures for `O=[N+]([O-])c1ccc2c(c1)Cc1cccc([N+](=O)[O-])c1-2`: 2%, -2.1%, 0.25%, -21.9% and -5.9%.
On the same counts, the results for `OCc1cc2ccc3ccccc3c2[nH]1` are 25.3%, 24.9%, 47.9%, 2.65% and 25.5%.
As for `O=Nc1ccc(O)cc1O`, the growth inhibition in experiment [1] is 16.9%; in experiment [2], 2.5%; in experiment [3], 1.15%; in experiment [4], -38.6%; in experiment [5] it was 33.3%.
The matching figures for `CC(C)N(C(=O)c1ncccc1C(=O)c1ccccn1)C(C)C`: -11.4%, -5.65%, -4.75%, -5.2% and -5.85%.
The matching figures for `CC(C)CNC(=S)N/N=C/c1ccc(N)cc1`: 31.6%, 13.7%, 3%, 27.8% and 6%.
On the same counts, the results for `CCN1C(=O)/C(=C\c2coc3ccccc3c2=O)SC1=S` are -2.6%, -34.7%, 0.2%, 0.5% and -23.7%.
For `Nc1ccn(C2OC(CO)C(O)C2Br)c(=O)n1` (stereo not drawn), the growth inhibition is 3.9% in experiment [1]; 8.75% in experiment [2]; 14.2% in experiment [3]; -12% in experiment [4]; -10.1% in experiment [5].
The matching figures for `Cc1nc(C(N)=S)sc1C(=O)CC(=O)C(=O)Nc1c(C(C)C)cccc1C(C)C`: -28.1%, -41.6%, -31.8%, -24.9% and -8.55%.
Take `CCOC(=O)c1c(-c2ccc(OC)cc2)c(C#N)c(=S)n(C2OC(CO)C(O)C(O)C2O)c1C` (stereo not drawn): the growth inhibition in experiment [1] was 17.7%; in experiment [2] it was -9.5%; in experiment [3], 3.05%; in experiment [4], 6.3%; in experiment [5], 22.4%.
With `CC1C2=C(CC(C)(C)CC2=O)OC2=C1C(=O)CC(C)(C)C2`, the growth inhibition in experiment [1] is -16.1%; in experiment [2] it was -7.9%; in experiment [3] it was -7.8%; in experiment [4], -5.3%; in experiment [5], 4.65%.
Consider `O=C1C2CSCN2C(=O)C2CSCN12` (stereo not drawn), for which the growth inhibition in experiment [1] is 5%; in experiment [2] it was 4.45%; in experiment [3], 5.7%; in experiment [4], 12.1%; in experiment [5], 8.8%.
On the same counts, the results for `[O-][n+]1c(/C=C/c2cccc3ccccc23)cccc1/C=C/c1cccc2ccccc12` are -8.6%, 1%, 42.8%, 6.55% and 29.4%.
As to `O=S1(=O)C=CC(N/N=C/c2cc(Cl)cc(Cl)c2)=C1`, the growth inhibition in experiment [1] is 37.7%; in experiment [2], 9.3%; in experiment [3], 20.5%; in experiment [4] it was -38.2%; in experiment [5], 26.9%; in experiment [6], 26.6%.
In the case of `N#Cc1c[nH]c2cccc([N+](=O)[O-])c12` (tested in a mixture with another compound), the growth inhibition was 7.95% in experiment [1]; -10.9% in experiment [2]; 7.8% in experiment [3]; 17.9% in experiment [4]; 13.4% in experiment [5].
Turning to `CC1(C)Cc2oc(=Nc3ccccc3)n(-c3ccccc3)c(=O)c2C1`, the growth inhibition in experiment [1] is 9.95%; in experiment [2] it was 2.15%; in experiment [3], 1.9%; in experiment [4] it was -13.2%; in experiment [5] it was 4.6%.
For `NC(=O)C(CC(C(N)=O)C(N)=O)C(N)=O`, the growth inhibition in experiment [1] is 7.5%; in experiment [2], 18.4%; in experiment [3] it was -8.45%; in experiment [4] it was -24.9%; in experiment [5], 7.7%.
As to `NC(=O)c1nnsc1NC=O`, the growth inhibition in experiment [1] is 15.2%; in experiment [2], 7.95%; in experiment [3], -40.7%; in experiment [4], -0.2%; in experiment [5], -26.1%.
For `Cc1ccc(-c2cc(=S)n(-c3ccccc3)c3nc(=S)n(-c4ccccc4)c(N)c23)cc1`, the growth inhibition in experiment [1] is 14.4%; in experiment [2], 24.4%; in experiment [3], 18.1%; in experiment [4] it was -12.9%; in experiment [5], 23.8%; in experiment [6], 25.9%.
For the compound `Nc1nc(N)nc(SCCO)n1`, the growth inhibition in experiment [1] was -25.1%; in experiment [2], 1.55%; in experiment [3] it was -14.1%; in experiment [4], -44.8%; in experiment [5], -4.75%; in experiment [6], -8.45%.
In the case of `CN(C=C(c1ccccc1)c1ccccc1)c1ccccc1`, the growth inhibition is -15.6% in experiment [1]; -7.85% in experiment [2]; 2.2% in experiment [3]; -21.6% in experiment [4]; -12.8% in experiment [5]; -32.6% in experiment [6].
As to `CC(=O)NCC1(c2ccccc2)CCN(CC2COc3ccccc3O2)CC1` (stereo not drawn), the growth inhibition in experiment [1] is -15.3%; in experiment [2] it was -16.4%; in experiment [3], -15.2%; in experiment [4] it was 16%; in experiment [5], 17.1%; in experiment [6], 9.45%.
`CN(C)/N=C/c1cn(C)c(=O)n(C)c1=O`: the growth inhibition was 0.15% in experiment [1]; 3% in experiment [2]; 5.75% in experiment [3]; -5.55% in experiment [4]; -20.3% in experiment [5]; 1.85% in experiment [6].
For `Cn1c(=O)c2[nH]c(SCc3cccnc3)nc2n(C)c1=O`, the growth inhibition is -4.35% in experiment [1]; -11.1% in experiment [2]; 6.85% in experiment [3]; -44.9% in experiment [4]; 4.7% in experiment [5]; -10.6% in experiment [6].
Turning to `O=C(c1ccccc1)c1ccccc1`, the growth inhibition is 23.9% in experiment [1]; 2.35% in experiment [2]; -13.2% in experiment [3]; -16.8% in experiment [4]; 14.3% in experiment [5]; 14.1% in experiment [6].
